These results are taken from PubChem BioAssay (Tox21).

Molecules are shown by their SMILES. Values joined by “and” are separate entries in the source; they are usually repeats but may differ in a detail not shown here. Equal entries are not always repeated. Records with an inconclusive call do not appear. Some compounds were tested as several samples or in several runs, with calls that do not always agree. Active and inactive are the calls of the source. Calls follow the shape of the dose curve; as a rule, active = well fitted inhibition curve with a large enough effect in the signal ratio in the repeat runs; inconclusive = weak or mixed curves, or effect the other way; inactive = flat fitted curve, though single readings scatter; the % refers to the signal ratio.
% is scaled to controls: 0 for no effect and ±100 for the full control effect; potency is read from the fitted curve at half-maximal effect.

The experiment in a line: qHTS assay for small molecule disruptors of the mitochondrial membrane potential (AID 720635). Particulars: HepG2 mitochondrial membrane potential, Mito-MPS dye ratio; series mostly up to 83.2 µM; ratio activity, negative = MMP loss: at the top concentration. The source says: U.S. Tox21 Program National Center for Advancing Translational Sciences [NCATS] NIH Chemical Genomics Center [NCGC] U.S. Environmental Protection Agency [EPA] National Institutes of Environmental Health Sciences [NIEHS] National Toxicology Program [NTP] U.S. Food and Drug Administration [FDA] Tox21 Assay Overview: Mitochondrial membrane potential (MMP), one of the parameters for mitochondrial function, is generated by mitochondrial electron transport chain that creates an electrochemical gradient by a series of redox reactions. This gradient drives the synthesis of ATP, a crucial molecule for various cellular processes. Measuring MMP in living cells is commonly used to assess the effect of chemicals on mitochondrial function. […] The dye accumulates in the mitochondria of healthy cells as aggregates, with red fluorescence. The mitochondrial potential collapses and the dye can no longer accumulate in the mitochondria and remains in the cytoplasm in monomers, with green fluorescence.
Tox21 Assay Protocol Summary: 2,000 HepG2 cells in 5 uL/well were dispensed into black, clear-bottom 1536-well plates using a Multidrop Combi (Thermo Scientific) dispenser. The assay plates were incubated overnight at 37C to allow cells to attach to the wells, followed by the transfer of 23 nL compound or DMSO vehicle by a pin tool (Kalypsys). The plates were incubated for 1 hr at 37C and 5% CO2, followed by the addition of 5 uL of 2X Mito-MPS dye (BD Biosciences) into each well using Flying Reagent Dispenser (Aurora Discovery) and then following 30 min incubation at 37C. Fluorescence intensity (490nm excitation and 535nm emission for monomers; and 540nm excitation and 590nm emissions for aggregates) was measured using an Envision plate reader.
Background: Quantitative high-throughput screening tests each substance at several concentrations.
Consider `CCCCCCOCCO`, for which the “ratio activity, negative = MMP loss” value was 0.33% [at 95.3 µM] (inactive).

As for `O=C(CC(C(=O)OC1CCCCC1)S(=O)(=O)O)OC1CCCCC1` (stereo not given), the “ratio activity, negative = MMP loss” value was 11.3% [at 95.3 µM] (inactive).

`Cc1ccc(N(C)C)cc1`: the “ratio activity, negative = MMP loss” value is -10.4% (inactive).

For the compound `O=C=NCCCCCCN=C=O`, the Potency result is “inactive”.

Take `CC1CCC2CC1C2(C)C` (stereo not given): the Potency entry is “inactive”.

On to `CN(C)CCC(c1ccc(Cl)cc1)c1ccccn1` (stereo not given), for which the “ratio activity, negative = MMP loss” value is 20.1% (inactive).

As to `O=C(Oc1ccccc1)c1ccccc1`, the Potency entry is “inactive”.

`CCCCCC/C(C=O)=C\c1ccccc1`: the “ratio activity, negative = MMP loss” value was -10.2% [at 95.3 µM] (inactive).

Take `O=S(=O)(O)c1ccc2ccccc2c1`: the “ratio activity, negative = MMP loss” value was 18.4% (inactive).

Turning to `COc1ccc(NC(C)=O)cc1N`, the Potency result is “inactive”.

In the case of `COc1cc(Cc2cnc(N)nc2N)cc(OC)c1OC`, the “ratio activity, negative = MMP loss” value is 29.7% (inactive).

As for `Cc1cccc(O)c1`, the Potency entry is “inactive”.

In the case of `c1ccc(OCCOc2ccccc2)cc1`, the Potency was 24.3 µM (active).

For the compound `CC[C@H](C)C(=O)O[C@H]1C[C@@H](C)C=C2C=C[C@H](C)[C@H](CC[C@@H]3C[C@@H](O)CC(=O)O3)[C@H]21`, the Potency is 18.8 µM (active) and 62 µM (active) and 60.8 µM (active).

Consider `CC(=O)Nc1cccc(O)c1`, for which the Potency result is “inactive”.

For the compound `O=C(O)[C@H](O)[C@@H](O)[C@H](O)[C@H](O)CO`, the Potency entry was “inactive”.

For `O=[N+]([O-])c1ccc(/C=C/c2ccc([N+](=O)[O-])cc2S(=O)(=O)O)c(S(=O)(=O)O)c1`, the Potency result is “inactive”.

As for `CCCCCCCC(=O)OC`, the Potency result was “inactive”.

`C[Si](O[Si](C)(C)C)O[Si](C)(C)C`: the Potency entry was “inactive”.

In the case of `c1ccc2scnc2c1`, the Potency result is “inactive”.

With `c1ccc2c(c1)ccc1ccccc12`, the Potency was 59.5 µM (active).

Turning to `CCCCCC(N)=O`, the “ratio activity, negative = MMP loss” value was 7.97% (inactive).

Regarding `CCCSc1ccc2nc(NC(=O)OC)[nH]c2c1`, the Potency is 4.52 µM (active) and 12.2 µM (active).

As to `COc1ccc(Nc2ccccc2)c(C)c1`, the Potency result was “inactive and 48.6 µM (active)”.

Take `O=C(OCCOCCOC(=O)c1ccccc1)c1ccccc1`: the Potency result is “inactive”.

With `O=C(O)c1cc(O)c(O)c(O)c1`, the “ratio activity, negative = MMP loss” value was 6.17% (inactive).

Take `CC(c1cc2ccccc2s1)N(O)C(N)=O` (stereo not given): the “ratio activity, negative = MMP loss” value is -5.25% (inactive).

As for `CC(O)COCC(C)O` (stereo not given), the “ratio activity, negative = MMP loss” value is 8.81% (inactive).

For the compound `COc1ccc2cc([C@H](C)C(=O)O)ccc2c1`, the “ratio activity, negative = MMP loss” value is 8.38% [at 39.1 µM] (inactive).

In the case of `CC(=O)c1ccccc1`, the “ratio activity, negative = MMP loss” value was 13.3% [at 95.3 µM] (inactive).

For `CC1CCC(C(C)C)C(O)C1` (stereo not given), the “ratio activity, negative = MMP loss” value was 11.2% (inactive).

As for `CC(C)CC(=O)CC(C)C`, the Potency entry was “inactive”.

As to `O=c1[nH]c(=O)n([C@H]2CCCO2)cc1F`, the “ratio activity, negative = MMP loss” value is -14.9% (inactive).

As for `CCCCCCCCCCCCc1ccccc1`, the Potency result is “inactive”.

As for `COS(C)(=O)=O`, the “ratio activity, negative = MMP loss” value was 7.91% [at 95.3 µM] (inactive).

Take `CC1=CC(=O)NS(=O)(=O)O1`: the Potency result was “inactive”.

Regarding `O=C1CCC(N2C(=O)c3ccccc3C2=O)C(=O)N1` (stereo not given), the Potency entry is “inactive”.

As to `CC(=O)CC(=O)Nc1ccccc1`, the Potency result is “inactive”.

As to `C=C(C)C(=O)O[C@H]1C[C@@H]2CC[C@@]1(C)C2(C)C`, the “ratio activity, negative = MMP loss” value is 3.36% (inactive).

Consider `CCCCC(CC)COC(=O)CS` (stereo not given), for which the “ratio activity, negative = MMP loss” value is 16.9% [at 95.3 µM] (inactive).
